Results reported in PubChem BioAssay (NCATS).
Several values for one entry are separate records, joined by “and”; a condition that tells them apart may be missing. Equal values may be shown once. Results filed as inconclusive are left out. Entries that show only a call come without a potency. A structure can be active in one record and inactive in another. Activity calls are given as the source filed them. Calls come from the whole dose curve; as a rule, active = well fitted curve in the direction sought with a large enough effect; inconclusive = small, poorly fitted or top-dose-only effect, or another doubt; inactive = no such curve, though single readings can be large; an effect the other way counts as inactive or inconclusive.

How the values were obtained:
[1] = molecular target: Nicotinamide N-methyltransferase (Homo sapiens) (UniProt P40261); experiment: Confirmatory Screen for Target Class Profiling of Small Molecule Inhibitors of Methyltransferases (AID 1745852); details: MTase-Glo luminescence, SAH detection, recombinant enzyme; measured here: NNMT max response; stronger effect = lower value
Chain of Nicotinamide N-methyltransferase (Homo sapiens) (P40261 whole entry, looked up): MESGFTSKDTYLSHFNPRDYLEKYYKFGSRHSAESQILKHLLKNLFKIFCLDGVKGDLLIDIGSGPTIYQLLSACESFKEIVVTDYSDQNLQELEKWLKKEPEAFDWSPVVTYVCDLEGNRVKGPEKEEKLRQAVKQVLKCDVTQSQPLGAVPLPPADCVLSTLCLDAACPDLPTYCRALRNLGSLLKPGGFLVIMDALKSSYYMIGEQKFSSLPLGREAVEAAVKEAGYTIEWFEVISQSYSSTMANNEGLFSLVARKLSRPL

[2] = molecular target: Phenylethanolamine N-methyltransferase (Homo sapiens) (UniProt P11086); experiment: as above; details: MTase-Glo luminescence, SAH detection, recombinant enzyme; measured here: PNMT max response; stronger effect = lower value
Chain of Phenylethanolamine N-methyltransferase (Homo sapiens) (P11086 whole entry, looked up): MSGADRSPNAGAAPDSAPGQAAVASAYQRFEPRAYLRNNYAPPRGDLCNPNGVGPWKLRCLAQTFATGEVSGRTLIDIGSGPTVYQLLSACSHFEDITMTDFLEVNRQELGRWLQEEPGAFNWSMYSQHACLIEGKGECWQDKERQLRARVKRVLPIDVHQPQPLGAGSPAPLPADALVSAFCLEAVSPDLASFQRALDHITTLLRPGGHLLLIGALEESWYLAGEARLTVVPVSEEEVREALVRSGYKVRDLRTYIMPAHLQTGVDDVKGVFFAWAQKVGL

[3] = molecular target: Glutathione peroxidase 1 (Homo sapiens) (UniProt P07203); experiment: Primary qHTS Assay for Inhibitors of Recombinant Selenoprotein Glutathione Peroxidase 1 (GPX1) (AID 1845191); details: recombinant GPX1, GR-coupled NADPH fluorescence, 15 min; series mostly up to 48.8 µM; note: nearly all actives have a fitted effect of over 65% in size; note: potency is the fitted concentration of half-maximal effect
Chain of Glutathione peroxidase 1 (Homo sapiens) (P07203 whole entry, looked up): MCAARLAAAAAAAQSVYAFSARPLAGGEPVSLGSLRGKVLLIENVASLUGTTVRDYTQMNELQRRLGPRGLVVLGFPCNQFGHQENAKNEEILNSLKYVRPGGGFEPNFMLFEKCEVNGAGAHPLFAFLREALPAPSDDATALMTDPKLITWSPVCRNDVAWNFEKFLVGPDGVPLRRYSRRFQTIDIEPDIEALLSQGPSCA
Summary of the method: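 NADPH consumption tracked by fluorescence at 340/450 nm between t=0 and t=15 min, room temperature. Final mix: 10 nM GPX1, 100 nM glutathione reductase, 1 mM GSH, 0.5 mM NADPH, 0.5 mM cumene hydroperoxide, 0.01% BSA; 30 min compound–enzyme preincubation.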

[4] = molecular target: Phospholipid hydroperoxide glutathione peroxidase GPX4 (Homo sapiens) (UniProt P36969); experiment: Primary qHTS Assay for Inhibitors of Recombinant Selenoprotein Glutathione Peroxidase 4 (GPX4) (AID 1845192); details: recombinant GPX4, GR-coupled NADPH fluorescence, 15 min; series mostly up to 50 µM; note: nearly all actives have a fitted effect of over 65% in size; note: potency is the fitted concentration of half-maximal effect
Chain of Phospholipid hydroperoxide glutathione peroxidase GPX4 (Homo sapiens) (P36969 whole entry, looked up): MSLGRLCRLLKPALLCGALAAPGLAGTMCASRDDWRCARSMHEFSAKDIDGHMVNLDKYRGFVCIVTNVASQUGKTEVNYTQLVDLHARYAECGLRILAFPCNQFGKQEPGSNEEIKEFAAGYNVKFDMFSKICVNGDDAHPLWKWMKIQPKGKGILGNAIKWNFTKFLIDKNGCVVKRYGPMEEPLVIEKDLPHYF
Summary of the method: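 NADPH consumption followed by fluorescence at 340/450 nm, t=0 and after 15 min at room temperature. Reaction started with cumene hydroperoxide (0.5 mM final) after 30 min compound–GPX4 preincubation; final 200 nM GPX4, 100 nM GR, 1 mM GSH, 0.5 mM NADPH.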

[5] = molecular target: Luciferin 4-monooxygenase (Photinus pyralis) (UniProt P08659); experiment: Primary firefly luciferase (FLuc) qHTS assay for identification of artifact compounds. (AID 1845220); details: purified firefly luciferase, luminescence, 5 min; series mostly up to 54.1 µM; note: nearly all actives have a fitted effect of over 60% in size
Summary of the method: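 Compounds sat 15 min at room temperature with 10 uM luciferin and 10 uM ATP (pH 7.6 Tris acetate). Firefly luciferase (10 nM final) was then added, and luminescence was read 5 min later. Data normalized to no-enzyme and DMSO controls were Hill-fitted.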

[6] = Primary fluorescence-based thiol-reactive (MSTI) qHTS assay for identification of artifact compounds. (AID 1845221); details: MSTI thiol-reactivity probe, 1 h; series mostly up to 53.8 µM;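 note: thiol-reactive compounds lower the probe fluorescence signal; nearly all actives have a fitted effect of over 65% in size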
Summary of the method: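 Compounds were incubated 1 h at room temperature in the dark with the MSTI probe (4 uM) in PBS pH 7.4, 2% DMSO. Signals were normalized between Acetyl-MSTI and MSTI.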

[7] = system: Nanoluciferase (engineered Oplophorus gracilirostris luciferase); experiment: Primary Nanoluciferase (NLuc) qHTS assay for identification of artifact compounds. (AID 1845222); details: NLuc-conditioned medium, Nano-Glo luminescence, 5 min; series mostly up to 54.1 µM; note: potency is the fitted concentration of half-maximal effect
Summary of the method: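 Luminescence from secreted NLuc (filtered, 1:55-diluted S16 cell medium) read 5 min after Nano-Glo substrate; compounds preincubated 15 min, RT. Hill fits of inhibition normalized to DMSO and no-enzyme.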

[8] = molecular target: Metallo-beta-lactamase type 2 (Klebsiella pneumoniae) (UniProt C7C422); experiment: qHTS to identify inhibitors of the New Delhi Metallo-beta-lactamase (NDM): assay validation screen against the NCATS LOPAC Collection (AID 1794843); details: NDM-1 enzyme, nitrocefin hydrolysis, absorbance 485 nm; series mostly up to 38.4 µM;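 note: nitrocefin turnover by NDM-1 measured as 485 nm absorbance at plateau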
Chain of Metallo-beta-lactamase type 2 (Klebsiella pneumoniae) (C7C422 whole entry, looked up): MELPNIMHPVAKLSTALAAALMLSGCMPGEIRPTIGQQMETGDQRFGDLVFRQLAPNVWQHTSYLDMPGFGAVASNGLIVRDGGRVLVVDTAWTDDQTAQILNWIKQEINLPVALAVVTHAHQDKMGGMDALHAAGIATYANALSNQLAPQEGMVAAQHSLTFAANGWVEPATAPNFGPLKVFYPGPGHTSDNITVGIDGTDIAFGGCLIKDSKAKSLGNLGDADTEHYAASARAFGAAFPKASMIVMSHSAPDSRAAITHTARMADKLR
Summary of the method: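 Enzyme 2 nM final, 50 mM HEPES pH 7.0, 1 uM ZnSO4, 0.01% Tween20; cpds in DMSO, preincub w/ enzyme; + nitrocefin (50 uM stock); A485 at plateau; no-enzyme column as blank.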

[9] = NCATS anti-infectives library activity on HEK293 viability as a counter-qHTS vs the C. elegans viability qHTS (AID 1745854); details: HEK293 viability counter-screen; series mostly up to 41.8 µM;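 note: HEK293 cells exposed to compounds for 24 hr before the viability read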; note: potency is the fitted concentration of half-maximal effect
Summary of the method: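 Counter-screen for cytotoxicity: HEK293, 24 hr, 37C, compounds up to 41.7 uM final (a dilution series, 1:5). Readout CellTiter-Glo luminescence, 10 min RT. Digitonin control, 83.3 uM final.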

N#Cc1c(O)c2c(-c3ccc(-c4ccccc4O)cc3)csc2[nH]c1=O
activity [1]: -31.1%
activity [2]: -7.68%
Potency [3]: 12.8 µM (active) and inactive
Potency [4]: inactive
Potency [5]: inactive
Potency [6]: inactive

CNC(=O)CN1CCC(Oc2cc3c(Nc4cccc(Cl)c4F)ncnc3cc2OC)CC1
activity [1]: -23.1%
activity [2]: -49.9%
Potency [3]: inactive
Potency [5]: inactive
Potency [7]: inactive

COc1cc2c(NC3CCN(C(C)C)CC3)nc(C3CCCCC3)nc2cc1OCCCN1CCCC1
activity [1]: -39.8%
activity [2]: -4.49%
Potency [3]: inactive
Potency [5]: inactive
Potency [6]: inactive

CC(C)c1cc(-c2n[nH]c(=O)n2-c2ccc3c(ccn3C)c2)c(O)cc1O
activity [1]: -33.4%
activity [2]: -21.8%
Potency [3]: inactive
Potency [4]: inactive
Potency [5]: inactive
Potency [6]: inactive

C=CCn1c(=O)c2cnc(Nc3ccc(N4CCN(C)CC4)cc3)nc2n1-c1cccc(C(C)(C)O)n1
activity [1]: -8.48%
activity [2]: -20.6%
Potency [3]: inactive
Potency [5]: inactive
Potency [7]: inactive

Cc1nc(Nc2n[nH]c3c2CN(C(=O)N[C@H](CN(C)C)c2ccccc2)C3(C)C)c2sccc2n1
activity [1]: -22.7%
activity [2]: -1.08%
Potency [3]: inactive
Potency [5]: inactive
Potency [6]: inactive

C[C@@H](Oc1cc(-c2cnn(C3CCNCC3)c2)cnc1N)c1c(Cl)ccc(F)c1Cl
activity [1]: -57.8% and -68.4%
activity [2]: -33.1% and -60.2%
Potency [4]: inactive
Potency [5]: inactive
Potency [6]: inactive
Potency [7]: inactive

Nc1nc(NCCNc2ncc(-n3ccnc3)c(-c3ccc(Cl)cc3Cl)n2)ccc1[N+](=O)[O-]
activity [1]: -47.1%
activity [2]: -4.53%
Potency [3]: inactive
Potency [4]: inactive
Potency [5]: inactive
Potency [6]: inactive
Potency [7]: 0.536 µM (active)

COCCOc1ccc2c(c1)ncn2-c1ccc2cccc(N3CCC(N)CC3)c2n1
activity [1]: -9.06%
activity [2]: -17.7%
Potency [5]: inactive
Potency [6]: inactive
Potency [7]: inactive

CCn1nnc2c(N3CCOCC3)nc(-c3ccc(NC(=O)Nc4ccc(C(=O)N5CCN(C)CC5)cc4)cc3)nc21
activity [1]: -65.9%
activity [2]: -1.56%
Potency [3]: inactive
Potency [5]: inactive
Potency [6]: inactive
Potency [7]: inactive

CCn1cc(-c2ccnc3[nH]c(-c4cccc(CN(C)C)c4)cc23)c(-c2ccc(NC(=O)N(C)C)cc2)n1
activity [1]: -7.11% and -33%
activity [2]: -1.24% and -20%
Potency [3]: inactive
Potency [5]: inactive
Potency [6]: inactive

O=c1c2ccccc2nc2n1CCc1c-2[nH]c2ccccc12
outcome [8]: inactive
Potency [4]: inactive
Potency [6]: inactive
Potency [7]: inactive

O=C(NCCS(=O)(=O)c1ccc(C(F)(F)F)cn1)c1ccc(Cl)cc1
Potency [3]: inactive

COCCn1c2c([n+](Cc3cnccn3)c1C)C(=O)c1ccccc1C2=O
Potency [3]: inactive
Potency [4]: inactive

Cc1cc(Nc2cc(NC(=O)c3c(Cl)cccc3Cl)ccn2)nc(N)n1
Potency [3]: inactive
Potency [4]: inactive

Cn1cncc1[C@@](N)(c1ccc(Cl)cc1)c1ccc2c(c1)c(-c1cccc(Cl)c1)cc(=O)n2C
Potency [3]: inactive

CN(C)Cc1c(C(=O)NCCOc2ccc(C(=O)NO)cc2)oc2ccccc12
Potency [9]: inactive
Potency [3]: inactive
Potency [4]: inactive
Potency [5]: inactive

CN1c2cc(O)c(N=NC(N)=O)cc2CC1S(=O)(=O)O (stereo not given)
Potency [3]: inactive
Potency [4]: inactive

COc1ccc(-n2nc(C(N)=O)c3c2C(=O)N(c2ccc(N4CCCCC4=O)cc2)CC3)cc1
Potency [9]: inactive
Potency [3]: inactive
Potency [4]: inactive
Potency [5]: inactive
Potency [6]: inactive
Potency [7]: inactive

Cc1ccc(S(=O)(=O)Nc2cc(Cl)ccc2C(=O)Nc2nc(-c3ccccc3)cs2)cc1
Potency [3]: inactive

COc1cc2c(cc1-c1c(C)noc1C)ncc1[nH]c(=O)n([C@H](C)c3ccccn3)c12
Potency [9]: inactive
Potency [3]: inactive
Potency [4]: inactive
Potency [5]: inactive
Potency [6]: inactive
Potency [7]: inactive

COc1c(OCCCN2CCOCC2)ccc2c3n(c(=NC(=O)c4cnc(N)nc4)nc12)CCN3
activity, negative = inhibition [3]: -31.4% [at 9.52 µM] (inactive) and 3.3% [at 9.52 µM] (inactive)
outcome [3]: inactive [at 9.52 µM]
activity change, negative = inhibition [5]: -4.27% [at 11.6 µM] (inactive)
activity change, negative = thiol reactive [6]: 32.5% [at 11.5 µM] (inactive)
activity, negative = inhibition [7]: 0.183% [at 11.6 µM] (inactive)

C[C@@H](Oc1cc(-n2cnc3ccc(CN4CCN(C)CC4)cc32)sc1C(N)=O)c1ccccc1C(F)(F)F
Potency [3]: inactive

Nc1ccccc1NC(=O)c1ccc(CNC(=O)OCc2cccnc2)cc1
Potency [9]: inactive
Potency [3]: inactive
Potency [4]: inactive
Potency [5]: inactive
Potency [7]: inactive

CC(=O)OCCN1C(=O)c2c(C)nc3ccc(S(=O)(=O)N4CCOCC4)cc3c2C1=O
Potency [3]: inactive

CC(C)[C@H](C(=O)Nc1ccc(C(=O)NO)cc1)c1ccccc1
Potency [9]: inactive
Potency [3]: inactive
Potency [4]: inactive

COc1cc(C(=O)NS(=O)(=O)c2ccccc2C)ccc1Cc1cn(C)c2ccc(NC(=O)OC3CCCC3)cc12
Potency [3]: inactive

COc1cc(OC2CCN(C)CC2)ccc1Nc1ncc2c(n1)n(C1CCCC1)c(=O)n2C
Potency [3]: inactive
Potency [4]: inactive

CC(C)c1ccccc1Cc1cc(C(=O)Nc2ccc(S(=O)(=O)c3ccccc3C(C)(C)C)cc2)c(O)c(O)c1O
Potency [3]: inactive

CC(C)(C)c1cc(C(C)(C)C)c(NC(=O)c2c[nH]c3ccccc3c2=O)cc1O
Potency [3]: inactive
Potency [4]: 17.8 µM (active)

COc1cccc2c(NCc3ccccc3)nc(-n3c(N)nc4ccccc43)nc12
Potency [9]: 7.08 µM (active)
Potency [4]: inactive
Potency [5]: inactive
Potency [7]: inactive

Nc1nc(-c2nn(Cc3ccccc3F)c3ncccc23)nc(N)c1N1CCOCC1
Potency [3]: inactive
Potency [4]: inactive

O=C(O)[C@H](Cc1c[nH]c2ccccc12)N1C(=O)c2ccccc2C1=O
Potency [3]: inactive
Potency [4]: inactive

CC(C)(C)OC(=O)Nc1ccc(-c2cc(C(=O)NCCCCCCC(=O)NO)no2)cc1
Potency [9]: inactive
Potency [3]: inactive
Potency [4]: inactive

Cn1c2cc(S(C)=O)sc2c2cnn(Cc3cccc(N)c3)c(=O)c21 (stereo not given)
Potency [3]: inactive
Potency [4]: inactive

C[C@@]12O[C@@H](C[C@]1(O)CO)n1c3ccccc3c3c4c(c5c6ccccc6n2c5c31)CNC4=O
Potency [3]: inactive

O=C(CCCCCCNC(=O)c1cnc(N(c2ccccc2)c2ccccc2)nc1)NO
Potency [9]: inactive
Potency [4]: inactive
Potency [5]: inactive
Potency [6]: inactive
Potency [7]: inactive
